From PubChem
DAX1 inh-1: DAX1 (NR0B1) inhibition, primary screen; HEK293T StAR-luciferase reporter, SF-1/DAX-1 repression relief; inhibition, % at 6.8 µM; 1.1% of 370,000 active;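 active = inhibition above the mean over all tested compounds plus 3 SD, cut at about 3.6% in these data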;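 note: 0% = DAX-1 cells with DMSO and 100% = cells lacking DAX-1 with DMSO; higher inhibition means more luminescence from relief of DAX-1 repression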
hgDAF12 agonist: hgDAF-12 agonism, primary luciferase screen. HEK293 GAL4-hgDAF12 UAS-luciferase reporter, agonist luminescence; normalized to butyrate control. activation, % at 6.8 µM. 1.8% of 370,000 active;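 active = activation above a cutoff set at the mean of all screened compounds plus 3 SD, cut at about 10% in these data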;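 note: 0% = DMSO wells and 100% = sodium butyrate wells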
DAX1 inh-2: NR0B1 (DAX1) inhibition | AID 504766 | inhibition, % at 6.75 µM | 0.99% of 340,000 active | HEK293 Gal4-DAX1 luciferase reporter, luminescence;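 active = inhibition above the mean over all tested compounds plus 3 SD, cut at about 4.2% in these data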;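 note: 0% = DAX1-transfected cells with DMSO and 100% = empty-vector control cells with DMSO; inhibition shows as a rise in luminescence from relieved DAX1 repression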
Target sequence (P51843 207-470 limits assumed): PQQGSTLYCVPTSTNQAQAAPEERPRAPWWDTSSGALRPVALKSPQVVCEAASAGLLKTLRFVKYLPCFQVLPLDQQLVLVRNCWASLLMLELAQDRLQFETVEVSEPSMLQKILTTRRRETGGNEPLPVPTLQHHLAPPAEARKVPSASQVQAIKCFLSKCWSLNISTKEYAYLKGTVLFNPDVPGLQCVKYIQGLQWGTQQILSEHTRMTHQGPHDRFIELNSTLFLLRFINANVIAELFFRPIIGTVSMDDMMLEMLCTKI
hcDAF12 agonist: activates DAF-12 receptor from parasite H. contortus | HEK293 hcDAF-12 lit1-tk-luc reporter, luminescence; 0% DMSO, 100% Δ7-dafachronic acid | activation, % at 6.8 µM | 1.4% of 370,000 active;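 active = activation above the mean of all tested compounds plus 3 SD, cut at about 5.5% in these data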;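 note: 100% = response to 3 µM Δ7-dafachronic acid high control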
ssDAF12 agonist: S. stercoralis DAF-12 activation, primary screen; HEK293 ssDAF-12/GRIP1 lit1-tk-luc reporter, luminescence; % of 3 µM dafachronic acid response; AID 652126; activation, % at 6.8 µM; 1% of 370,000 active;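 active = activation above the mean over all tested compounds plus 3 SD, cut at about 0.9% in these data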;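 note: 0% = DMSO-only wells and 100% = 3 µM delta7-dafachronic acid wells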
DAX1 conf: confirmation of human DAX1 (NR0B1) inhibitors; shares compounds with DAX1 inh-1; HEK293T StAR-promoter luciferase reporter, SF-1/DAX-1 repression; inhibition, % at 6.8 µM; 87% of 2,400 active;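 active = inhibition above the average of every tested compound plus 3 SD, cut at about 3.8% in these data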;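 note: 0% = DAX-1 cells with DMSO and 100% = no DAX-1 control cells with DMSO; active compounds raise luminescence by relieving repression of the StAR reporter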
SF1 AF2mut Luc: nonselective inhibitor or artifact in SF-1 mutant DAX1 counter-screen | HEK293 StAR-luciferase, SF-1 AF2 mutant, luminescence | 78% of 2,400 active | AID 652136 | inhibition, % at 6.8 µM | shares compounds with DAX1 inh-1;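 active = inhibition above the mean of all tested compounds plus 3 SD, cut at about 3% in these data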;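 note: 0% = DAX-1 transfected cells with DMSO and 100% = cells without DAX-1 with DMSO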
The depositor's hits bear a star; x = no result shown. Rows were chosen to be rich in hits. Some 4.1% of all compounds tested hit in one or more screens of this group.

SMILES	DAX1 inh-1	hgDAF12 agonist	DAX1 inh-2	hcDAF12 agonist	ssDAF12 agonist	DAX1 conf	SF1 AF2mut Luc
CC(=O)NC(CC(=O)N1CCN(C(C)=O)CC1)c1ccccc1 (stereo unspecified)	5.3*	1.1	-0.3	0.0	-0.6	2.6	0.2
CN(C)c1ccc(C=C2C=Cc3ccccc32)cc1	4.8*	13.1*	3.5	6.2*	0.3	14.8*	8.0*
CCCN1CCc2c(sc(NC(=O)CCS(=O)(=O)c3ccccc3)c2C(=O)OC)C1	7.3*	0.1	0.7	1.1	-0.1	7.9*	4.7*
CCOc1ccccc1Nc1nc(-c2cccnc2)cs1	-0.8	3.1	0.7	0.0	-1.2	x	x
Nc1c(C(=O)Nc2ccc3c(c2)OCCO3)nnn1Cc1cccc(Br)c1	9.3*	2.9	3.9	3.2	-1.1	9.0*	5.9*
COc1cc(C(C[N+](=O)[O-])c2c(C)[nH]c3ccccc23)cc(OC)c1OC (stereo unspecified)	0.4	-1.1	0.0	2.2	-0.3	x	x
CC(C)c1nnc(NC(=O)c2cccc(-n3cnnn3)c2)s1	0.6	-2.4	-0.6	-1.8	-1.6	x	x
C[C@H](O)[C@@H]1CN2CCc3c([nH]c4c(-c5ccc6c(c5)OCO6)cccc34)[C@@H]2C[C@@H]1N(C)C(=O)c1ccccc1F	-1.3	-1.0	x	-1.9	-1.7	x	x
COc1ccc(NS(=O)(=O)c2cccc(C(=O)NCC3(N4CCCCC4)CCCCC3)c2)cc1	7.8*	3.7	0.9	1.1	-0.7	10.2*	5.4*
COc1ccccc1C(=O)NNC(=O)c1cccc([N+](=O)[O-])c1	-0.3	1.0	-0.1	1.8	-1.6	x	x
Oc1ccc(-c2csc(Nc3ncccn3)n2)cc1O	3.5	9.8	0.2	5.5	-0.1	x	x
CCOC(=O)C1CCN(C(=O)C(C)(C)NC(=O)Nc2ccc(N(C)C)cc2)CC1	x	-1.6	x	0.0	-1.9	x	x
Cc1ccc(NC(=O)c2ccc(-c3cc(Cl)ccc3Cl)o2)c(C)c1	5.9*	-0.1	x	-0.2	-0.2	3.3	0.8
Clc1ccccc1N1CCN(Cc2c[nH]c3ccccc23)CC1	-0.4	1.1	-1.0	2.6	0.1	x	x
Cc1nn(CC(=O)NCc2ccccc2Cl)c(C)c1[N+](=O)[O-]	1.2	1.5	-0.1	-0.8	-1.3	x	x
Cc1cccc(C)c1-n1nnnc1C1c2ccccc2C(=O)N1C1CC1 (stereo unspecified)	4.9*	-0.3	x	-0.3	-1.1	-1.9	-1.1
Cc1ccc2nc(-c3cccc(Cl)c3)c(Cc3cccc(F)c3)n2c1	4.8*	5.3	x	1.6	-0.7	2.4	2.3
Cc1ccc(S(=O)(=O)Nc2cccc(C(=O)NCC3(N4CCCCC4)CCCCC3)c2)cc1F	6.2*	-1.4	0.2	1.4	-0.9	4.6*	3.8*
COc1ccccc1NC(=O)c1sc2nc3n(c(=O)c2c1C)CCC3	0.5	3.8	-0.1	0.1	-1.2	x	x
O=C(Nc1ccc2c(c1)OCO2)c1cc(C2CC2)on1	7.0*	8.9	3.2	4.1	-0.1	13.0*	7.8*
COc1cc(SC)ccc1C(=O)NNC(=O)c1cc(C)oc1C	11.8*	12.8*	-0.7	3.5	0.3	6.9*	5.0*
CCOc1ccc(N(CC(=O)N2CCCCCC2)S(=O)(=O)c2ccc(C)cc2)cc1	-2.6	1.1	1.8	-0.1	-0.9	x	x
Cc1ccccc1S(=O)(=O)N1CCC(c2nc3ccccc3o2)CC1	-0.1	-1.3	x	-2.7	-1.4	x	x
Cc1cccnc1NC(=O)c1ccc(S(=O)(=O)N2CCCCC2)cc1	1.9	2.1	1.9	0.5	-0.7	x	x
CCOc1ccc(NC(=O)c2ccco2)cc1S(=O)(=O)N1CCCC1	5.1*	-0.7	0.3	-0.3	-0.4	2.9	1.0
SMILES	DAX1 inh-1	hgDAF12 agonist	DAX1 inh-2	hcDAF12 agonist	ssDAF12 agonist	DAX1 conf	SF1 AF2mut Luc
Cc1c(C(=O)NC2CCCc3ccccc32)oc2ccc(S(=O)(=O)N3CCCC3)cc12 (stereo unspecified)	0.0	0.4	0.5	-1.1	-0.9	x	x
CCc1ccc(CNC(=O)Cc2ccc(NC(=O)C3=C(C)OCCS3)cc2)cc1	15.5*	8.6	0.3	5.4	0.4	20.7*	-3.6
O=C(Nc1ccc(Cl)cc1)C1CCCN1S(=O)(=O)c1cccnc1 (stereo unspecified)	-0.6	-0.8	x	-1.2	-0.3	x	x
CC(C)[C@H](NS(=O)(=O)c1ccc(Cl)cc1)C(=O)OCC(=O)NCCN1C(=O)CSC1=O	1.7	1.9	0.2	-1.9	-0.8	x	x
O=C(Nc1ccccc1)OC1CC2CC1[C@H]1CCCCN1[C@H]2Cc1ccccc1 (stereo partly specified)	1.3	-0.5	x	-0.5	-0.7	x	x
COc1cc(CNC(C)C23CC4CC(CC(C4)C2)C3)cc(OC)c1OC (stereo unspecified)	-0.1	0.9	-0.9	-1.2	-1.0	x	x
Cc1ccc(-c2nc3ccccc3nc2Cl)cc1	0.8	-1.0	0.7	-1.9	-1.1	x	x
C/C(=N\NC(=O)c1ccco1)c1ccc(NC(=O)C(F)(F)F)cc1	7.2*	9.3	1.6	5.1	-0.6	1.9	1.1
Cc1ccc(S(=O)(=O)Oc2cc(N)c3c(n2)CCC3)cc1	0.4	-1.2	0.0	-1.5	-1.4	x	x
Cc1ccc(C(=O)N2c3ccccc3CC2C)o1 (stereo unspecified)	5.4*	12.5*	0.9	3.0	-0.4	7.5*	6.5*
O=C(COc1ccccc1)Nc1cccc(-c2ccc(N3CCOCC3)nn2)c1	7.9*	12.7*	0.2	3.2	0.3	5.3*	2.4
O=S(=O)(c1cccs1)N1CCC(c2cn3ccccc3n2)CC1	-0.1	0.6	x	-0.5	-1.0	x	x
N/C(=N\OC(=O)c1ccc(Cl)cc1)c1ccn[nH]1	14.9*	9.7	-1.3	4.8	0.2	12.6*	7.8*
CCOC(=O)c1csc(NC(=O)C2CCCN(S(=O)(=O)c3cccs3)C2)n1 (stereo unspecified)	-1.1	0.7	x	-3.6	-2.1	x	x
N#CCC[C@@H]1CC[C@]2(CCCN(C(=O)c3ccco3)C2)O1	-0.9	3.0	x	-0.7	-1.2	x	x
Oc1ccccc1C=NN=CC=Cc1ccccc1	0.4	3.2	4.0	1.1	-1.0	x	x
Cc1csc(NC(=O)c2cc(C)on2)n1	7.0*	6.5	1.2	0.3	0.2	6.8*	5.9*
CC(OC(=O)CCc1cc(C(C)(C)C)c(O)c(C(C)(C)C)c1)C(=O)NC1CC1 (stereo unspecified)	-0.6	1.5	0.5	1.3	-1.1	x	x
CC(=O)Nc1cccc(-c2cccc3nccn23)c1	5.4*	10.0	x	1.5	-0.6	5.6*	3.7*
O=C(NCCC1=CCCCC1)c1ccc(F)cc1	6.4*	10.7*	-1.1	4.7	-0.2	17.8*	6.3*
CC(=O)Nc1ccc(NC(=S)NC(=O)C2CCCC2)cc1	4.9*	3.8	0.9	0.1	-0.8	1.8	0.3
